In PubChem BioAssay (EPA / NIEHS):
Calls of active or inactive are those of the source. How the source made its calls: active means hit-call score of the fitted dose curve at least 0.9, where 1 is the maximum; inactive means score below 0.9.

Assay: APR_HepG2_NuclearSize_24hr: Apredica 24-hour HepG2 Assay for Nuclear Size (AID 2282907)
Details: high-content imaging, actives raise or lower the signal
Protocol: APR_HepG2_24hr is a cell-based, multiplexed-readout assay that uses HepG2, a human liver cell line, with measurements taken at 24 hours after chemical dosing in a 384-well plate.APR_HepG2_NuclearSize_24hr is one of 10 assay component(s) measured or calculated from the APR_HepG2_24hr assay. It is designed to make measurements of cell phenotype, a form of morphology reporter, as detected with fluorescence intensity signals by HCS Fluorescent Imaging technology.Data from the assay component APR_HepG2_NuclearSize_24hr was analyzed into 1 assay endpoint. This assay endpoint, APR_HepG2_NuclearSize_24hr, was analyzed with bidirectional fitting relative to DMSO as the negative control and baseline of activity. Using a type of morphology reporter, measures of all nuclear dna for gain or loss-of-signal activity can be used to understand the signaling at the nuclear-level. Furthermore, this assay endpoint can be referred to as a primary readout, because this assay has produced multiple assay endpoints where this one serves a signaling function. To generalize the intended target to other relatable targets, this assay endpoint is annotated to the cell morphology intended target family, where the subfamily is organelle conformation.
Cells were treated with dimethyl sulfoxide (DMSO) as a solvent control at a final concentration of 0.5% v/v or with compounds in DMSO with a resulting final DMSO concentration of 0.5% v/v. Compound treatment was done at concentrations of 0.39, 0.78, 1.56, 3.12, 6.24, 12.5, 25, 50, 100, and 200 uM in duplicate on each plate. Cells were treated with compounds for 1, 24, or 72 hr. Carbonyl […] m-chloro-phenylhydrazone (CCCP) and taxol were used as positive controls for mitochondrial function and cytoskeletal stability, respectively; DMSO served as the negative control for this experiment. Cells were fixed by the direct addition of 50 uL formaldehyde in Hank's Balanced Salt Solution (HBSS) to a final concentration of 3.7%. After incubation in the fixation medium for 30 min at room temperature (293-298 K), cells were rinsed twice with HBSS and treated with cell permeabilization buffer (16 uL of 0.5% Triton X-100) for 10 min at room temperature (293-298 K) before labeling. For mitochondrial membrane potential and mitochondrial measurements, pre-fixed cells were incubated with 50 uL of MitoTracker Red CMXRos (Invitrogen) at a concentration of 250 nM for 30 min before fixation. In the remaining cases, post-fixed cells were labeled by incubation with a multiplexed mixture of primary antibodies in HBSS for 60 min at room temperature (293-298 K) to detect immunoreactivity of c-Jun (1:500), phospho-histone H3 (1:100), phospho-histone H2A.x (1:200), p53 (1:400), alpha-tubulin (1:200) and Hoechst 33342 (2 ug/mL). Cells were labeled for multiplexed imaging on two separate plates: a) Hoechst 33342, MitoTracker Red, phospho-histone H3, and alpha-tubulin, and b) Hoechst 33342, phospho-histone H2A.x, and c-Jun. A final rinse with HBSS (50 uL) was performed before analysis. The primary and secondary antibodies for the proteins were phospho-histone H3 (rabbit anti-phospho-histone H3 and FITC-donkey anti-rabbit IgG), phospho-histone H2A.x (mouse anti-phospho-histone H2A.x and FITC-donkey anti-mouse IgG), c-Jun (rabbit anti-phospho-c-Jun and Cy3-donkey anti-rabbit IgG), p53 (sheep anti-p53 and Cy5-donkey anti-sheep IgG), alpha-tubulin (mouse anti-alpha-tubulin and Cy5-donkey anti-mouse IgG). These antibodies are available as the CellCiphr HepG2 assay kit (Millipore).Digital images of each well were captured using a Cellomics ArrayScan VTI (Thermo Scientific Cellomics) (0.8 NA objective, 0.63x optical coupler, and XF-93 filter set) at 20x magnification. The images were acquired using the autofocus feature of the ArrayScan instrument, which entails the following steps. First, the camera focuses on channel 1 (Hoechst 33342), where nuclei are identified. Second, a Z offset of 1 um is used for capturing mitochondria (MitoTracker Red). […]

Structure (SMILES) | outcome | AC50
CSc1ccc(Oc2ccc(S(N)(=O)=O)cc2CN(C)C)cc1C | inactive | –
CC(COCC(C)OC(=O)c1ccccc1)OC(=O)c1ccccc1 (stereo not given) | inactive | –
CC1(C)C(=O)NC(=O)N1CO | inactive | –
CCCCCCCCCCCCCCOS(=O)(=O)O | inactive | –
CCC(C)N(C)C(=O)c1cc2ccccc2c(-c2ccccc2Cl)n1 (stereo not given) | inactive | –
N[C@@H](Cc1c[nH]c2ccccc12)C(=O)O | inactive | –
S=c1[nH]c2ccccc2s1 | inactive | –
CC(C)(C)c1ccccc1 | inactive | –
CC(=O)OCC(COC(C)=O)OC(C)=O | inactive | –
O=C(O)c1cccnc1 | inactive | –
CCc1cc(C2=C(C(=O)O)N(c3ccccc3C(F)(F)F)S(=O)(=O)c3ccccc32)cc2c1OCO2 | inactive | –
Oc1ccccc1O | inactive | –
Cc1cc(Cc2ccc(N)c(C)c2)ccc1N | inactive | –
CCc1nc(N)nc(N)c1-c1ccc(Cl)cc1 | inactive | –
O=C(O)CC(O)(CC(=O)O)C(=O)O | inactive | –
COC(=O)CCC(=O)OC | inactive | –
CN(C)C(=O)NC1(c2ccccc2)CCN(CC[C@@]2(c3ccc(F)c(F)c3)CN(C(=O)c3ccccc3)CCO2)CC1 | inactive | –
O=C(NS(=O)(=O)/C=C/c1cccs1)c1ccc(F)cc1Br | inactive | –
Cc1cc(SC2=C(O)C[C@@](CCc3ccc(N)cc3)(C(C)C)OC2=O)c(C(C)(C)C)cc1CO | inactive | –
Oc1ccc(O)cc1 | inactive | –

Structure (SMILES) | outcome | AC50
COC(=O)[C@H]1[C@H]2C[C@@H]3c4[nH]c5cc(OC)ccc5c4CCN3C[C@H]2C[C@@H](OC(=O)c2cc(OC)c(OC)c(OC)c2)[C@@H]1OC | inactive | –
C/C=C/C=C/C(=O)O | inactive | –
O=C1NC(=O)C(c2ccccc2)(c2ccccc2)N1 | inactive | –
OCC(O)CO | inactive | –
CN(C)C(=O)NC1(c2ccccc2)CCN(CCC[C@]2(c3ccc(Cl)c(Cl)c3)CCCN(C(=O)c3ccccc3)C2)CC1 | inactive | –
CCCC[C@H]1CN(CC2CCOCC2)C(=O)OC12CCN(C1(C)CCN(C(=O)c3c(C)ncnc3C)CC1)CC2 | inactive | –
CC(=O)[C@@]1(O)CC[C@H]2[C@@H]3CCC4=CC(=O)CC[C@]4(C)[C@H]3CC[C@@]21C | inactive | –
CC(=O)S[C@H](C(=O)N[C@H]1Cc2ccccc2[C@H]2CCC[C@@H](C(=O)O)N2C1=O)C(C)C | inactive | –
O=NO | inactive | –
NCCOCCOCCN | inactive | –
Nc1nc(=S)c2[nH]cnc2[nH]1 | inactive | –
O=C1OC(c2ccc(O)cc2)(c2ccc(O)cc2)c2ccccc21 | inactive | –
O=C(O)c1[nH]n(-c2ccc(S(=O)(=O)O)cc2)c(=O)c1N=Nc1ccc(S(=O)(=O)O)cc1 | inactive | –
Cc1ccc(-c2cc(C(F)(F)F)nn2-c2ccc(S(N)(=O)=O)cc2)cc1 | – | 118 µM (active)
O=C(N[C@@H](c1ccccc1)[C@@H]1CCCCN1)c1cccc(C(F)(F)F)c1Cl | – | 17.4 µM (active)
CCN(CC)CCOc1ccc(C(=C(Cl)c2ccccc2)c2ccccc2)cc1 | – | 15.7 µM (active)
CC(=O)CC(c1ccccc1)c1c(O)c2ccccc2oc1=O (stereo not given) | inactive | –
CC(C)(O)c1ccc(CNC(=O)c2cccnc2Oc2ccc(F)cc2)cc1 | inactive | –
CC(=O)O[C@]1(C(C)=O)CC[C@H]2[C@@H]3C=C(Cl)C4=CC(=O)[C@@H]5C[C@@H]5[C@]4(C)[C@H]3CC[C@@]21C | inactive | –
c1ccc2occc2c1 | inactive | –
